Assay results reported in PubChem BioAssay.
Several values for one entry are separate records, joined by “and”; a condition that tells them apart may be missing. Identical values can stand only once. A structure can be active in one record and inactive in another. Activity calls are given as the source filed them. Unless noted, the rule behind the calls is not given here.

test system: not listed separately; experiment: hESC survival regulators, cell-based (AID 493140); conditions: human embryonic stem cell survival screen; stronger effect = higher value;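 note: cells exposed to compounds for four days before counting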

Compound | survival
C[C@@H]1CC[C@H]2[C@@H](C)C(=O)O[C@@H]3OC4(C)CC[C@@H]1[C@]32OO4 | 4.67 (inactive)
CC[C@]12CCCN3CCc4c(n(c5ccccc45)[C@](O)(C(=O)OC)C1)[C@@H]32 | 6.25 (inactive)
C=C1C2CC[C@H]3[C@]4(C)C[C@H](OC5OC(CO)C(OS(=O)(=O)O)C(OS(=O)(=O)O)C5OC(=O)CC(C)C)C[C@@H](C(=O)O)[C@H]4CC[C@]3(C2)[C@H]1O (stereo not given in full) | 8.25 (inactive)

test system: not listed separately; experiment: liver-stage malaria parasite growth inhibition, primary screen, cell-based, HepG2, luciferase luminescence, HepG2 viability (AID 624349; in the data active = parasite load remaining mostly below about 12%, no sharp cut-off; inactive = mostly above about 10%;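 note: 100% = mean of DMSO negative control wells on the same plate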); conditions: P. berghei liver stage in HepG2, luciferase luminescence, concentration not given here; parasite load remaining: stronger effect = lower value; viability: measured here: HepG2 viability without parasites

Compound | parasite load remaining | viability
C[C@@H]1CC[C@H]2[C@@H](C)C(=O)O[C@@H]3OC4(C)CC[C@@H]1[C@]32OO4 | 71.2% (inactive) | 72.2%
C[C@]12CCC3C(CC[C@H]4CC(=O)CC[C@]34C)C1CCC2=O (stereo not given in full) | 63.7% (inactive) | 96.1%
O=C1OCCN1/N=C/c1ccc([N+](=O)[O-])o1 | 1.08% (active) and 4.96% (inactive) | 58.1% and 96.5%
CCC(C)C(=O)O[C@H]1[C@H](O)C2C(CN3CC(C)CCC3[C@@]2(C)O)C2C[C@]34O[C@]5(O)C(OC(=O)C(C)(O)C(C)O)CC[C@@]3(C)C5C(OC(C)=O)[C@@H](OC(C)=O)C4[C@@]21O (stereo not given in full) | 75% (inactive) | 68.5%
C/C=C(\C)C(=O)O[C@H]1C[C@@H](OC(C)=O)[C@@]2(C(=O)OC)CO[C@@H]3C2[C@]12CO[C@](O)(C(=O)OC)[C@H]2[C@](C)(C12O[C@@]1(C)[C@H]1C[C@@H]2OC2OC=C[C@@]21O)[C@@H]3O (stereo not given in full) | 62.6% (inactive) | 97.8%
CNC(C)[C@@H]1CC[C@@H](N)[C@@H](OC2[C@@H](N)C[C@@H](N)[C@H](OC3OC[C@](C)(O)[C@H](NC)[C@H]3O)[C@H]2O)O1 (stereo not given in full) | 99.6% (inactive) and 66.4% (inactive) | 74.9% and 95.7%
O=C1CC2OCC=C3CN4CC[C@]56c7ccccc7N1C5[C@H]2[C@H]3CC46 (stereo not given in full) | 113% (inactive) and 54.7% (inactive) | 71.9% and 95.5%
COc1ccc2c(c1)[C@]13CCCC[C@H]1[C@H](C2)N(C)CC3 | 84.3% (inactive) | 71.2%
CNC(Cc1c[nH]c2ccccc12)C(=O)O (stereo not given) | 105% (inactive) | 73.8%
COc1ccc2c(c1OC)C(=O)O[C@H]2[C@H]1c2cc3c(cc2CCN1C)OCO3 | 124% (inactive) | 70.9%
C[C@@H]1C(=O)OC2[C@H](O)C34[C@@H]5OC(=O)[C@@]3(O[C@@H]3OC(=O)[C@H](O)[C@@]34[C@H](C(C)(C)C)[C@H]5O)[C@]21O (stereo not given in full) | 84.4% (inactive) | 70.9%
C[C@@H]1CC[C@@]2(NC1)O[C@H]1C[C@H]3C4CC=C5C[C@@H](O)CC[C@]5(C)C4CC[C@]3(C)C1[C@@H]2C (stereo not given in full) | 57% (inactive) | 93.1%
COc1ccc2c(c1OC)C(=O)O[C@@H]2[C@@H]1c2cc3c(cc2CCN1C)OCO3 | 190% (inactive) | 68.5%

test system: Aerobactin synthetase IucA (Klebsiella pneumoniae hvKP1); experiment: Biochemical IucA enzyme inhibition primary screen of the Spectrum library (AID 1346200); conditions: malachite green pyrophosphate, A620, at 8 µM, stronger effect = lower value;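 note: 100% = wells without compound and 0% = wells lacking enzyme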

Compound | activity remaining
C[C@@H]1CC[C@H]2[C@@H](C)C(=O)O[C@@H]3OC4(C)CC[C@@H]1[C@]32OO4 | 86.3% (inactive)
C[C@]12CCC3C(CC[C@H]4CC(=O)CC[C@]34C)C1CCC2=O (stereo not given in full) | 94.5% (inactive)
CC1(C)N([O-])[N+](=O)C1(C)Br (stereo not given) | 96.6% (inactive)
O=C1OCCN1/N=C/c1ccc([N+](=O)[O-])o1 | 104% (inactive)
CCC(C)C(=O)O[C@H]1[C@H](O)C2C(CN3CC(C)CCC3[C@@]2(C)O)C2C[C@]34O[C@]5(O)C(OC(=O)C(C)(O)C(C)O)CC[C@@]3(C)C5C(OC(C)=O)[C@@H](OC(C)=O)C4[C@@]21O (stereo not given in full) | 107% (inactive)
CO[C@H]1[C@H](O)[C@H](O[C@H]2CC[C@]3(C)C4CC[C@]5(C)C(C6=CC(=O)OC6)CC[C@]5(O)C4CC[C@@H]3C2)O[C@@H](C)[C@@H]1O (stereo not given in full) | 93.6% (inactive)
C=C[C@@H]1C2=CCOC(=O)C2=CO[C@H]1O[C@@H]1O[C@H](CO)[C@@H](O)[C@H](O)[C@H]1O | 126% (inactive)
CC(=O)C1=C(O)C2C3c4c[nH]c5cccc(c45)CC3C(C)(C)N2C1=O (stereo not given) | 102% (inactive)
C/C=C(\C)C(=O)O[C@H]1C[C@@H](OC(C)=O)[C@@]2(C(=O)OC)CO[C@@H]3C2[C@]12CO[C@](O)(C(=O)OC)[C@H]2[C@](C)(C12O[C@@]1(C)[C@H]1C[C@@H]2OC2OC=C[C@@]21O)[C@@H]3O (stereo not given in full) | 89% (inactive)
CNC(C)[C@@H]1CC[C@@H](N)[C@@H](OC2[C@@H](N)C[C@@H](N)[C@H](OC3OC[C@](C)(O)[C@H](NC)[C@H]3O)[C@H]2O)O1 (stereo not given in full) | 116% (inactive)
CC12CCCCC1(Br)[N+](=O)N2[O-] (stereo not given) | 108% (inactive)
O=C1CC2OCC=C3CN4CC[C@]56c7ccccc7N1C5[C@H]2[C@H]3CC46 (stereo not given in full) | 121% (inactive)
O=c1ccc2c(O)c3ccoc3cc2o1 | 96.6% (inactive)
CC[C@]12CCCN3CCc4c(n(c5ccccc45)[C@](O)(C(=O)OC)C1)[C@@H]32 | 115% (inactive)
O=C(NC(=O)c1ccccc1Cl)Nc1ccc(OC(F)(F)F)cc1 | 118% (inactive)
COc1ccc2c(c1)[C@]13CCCC[C@H]1[C@H](C2)N(C)CC3 | 115% (inactive)
CNC(Cc1c[nH]c2ccccc12)C(=O)O (stereo not given) | 108% (inactive)
O=C(O)P(=O)(O)O | 112% (inactive)
COc1ccc2c(c1OC)C(=O)O[C@H]2[C@H]1c2cc3c(cc2CCN1C)OCO3 | 127% (inactive)
CC1(C)C2C[C@@H](O)[C@]3(C)C(CC[C@@]4(C)[C@H](c5ccoc5)OC(=O)[C@H]5O[C@]543)[C@@]2(C)[C@@H](O)C[C@H]1O (stereo not given in full) | 124% (inactive)
c1cc2c(cc1[C@H]1OC[C@H]3[C@@H]1CO[C@H]3c1ccc3c(c1)OCO3)OCO2 | 120% (inactive)
C[C@@H]1C(=O)OC2[C@H](O)C34[C@@H]5OC(=O)[C@@]3(O[C@@H]3OC(=O)[C@H](O)[C@@]34[C@H](C(C)(C)C)[C@H]5O)[C@]21O (stereo not given in full) | 116% (inactive)
C[C@H]1O[C@@H](O[C@H]2[C@@H](O)C[C@H](O[C@H]3[C@@H](O)C[C@H](O[C@H]4CC[C@]5(C)C6CC[C@]7(C)[C@@H](C8=CC(=O)OC8)CC[C@]7(O)C6CC[C@@H]5C4)O[C@@H]3C)O[C@@H]2C)C[C@H](O)[C@@H]1O (stereo not given in full) | 121% (inactive)
C=C1C2CC[C@H]3[C@]4(C)C[C@H](OC5OC(CO)C(OS(=O)(=O)O)C(OS(=O)(=O)O)C5OC(=O)CC(C)C)C[C@@H](C(=O)O)[C@H]4CC[C@]3(C2)[C@H]1O (stereo not given in full) | 102% (inactive)
C[C@@H]1CC[C@@]2(NC1)O[C@H]1C[C@H]3C4CC=C5C[C@@H](O)CC[C@]5(C)C4CC[C@]3(C)C1[C@@H]2C (stereo not given in full) | 118% (inactive)
COc1ccc2c(c1OC)C(=O)O[C@@H]2[C@@H]1c2cc3c(cc2CCN1C)OCO3 | 113% (inactive)
